The whole screen tested about 5,500 compounds, of which about 2,000 (36%) were called active. Inconclusive results (about 18%) are left out. No stated cut-off is given here; in the data, active means normalized growth mostly below about 0.91 (no sharp cut-off); inconclusive means no clear call, values can overlap the other calls; inactive means mostly above about 0.92. The list shows a part of the results.
Test: chemical genetic growth profiling, strain panel (AID 1159580);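 further: tested at 20 µM; growth read once vehicle control cultures reached saturation at 30 °C; 1 = growth at the plate median or of vehicle wells; lower values mean less growth of the strain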
Settings: growth OD
[1] = S. cerevisiae deletion strains, locus YAL013W, strain DEP1, active compounds read low
[2] = S. cerevisiae deletion strains, locus YAL040C, strain CLN3, active compounds read low
[3] = S. cerevisiae deletion strains, locus YCL061C, strain MRC1 (second series), active compounds read low
[4] = S. cerevisiae deletion strains, locus YDR363W, strain ESC2, active compounds read low
[5] = S. cerevisiae deletion strains, locus YER002W, strain NOP16, active compounds read low
[6] = S. cerevisiae deletion strains, locus YGR229C, strain SMI1, active compounds read low
[7] = S. cerevisiae deletion strains, locus YMR307W, strain GAS1, active compounds read low
[8] = S. cerevisiae deletion strains, locus YNL153C, strain GIM3, active compounds read low
[9] = S. cerevisiae deletion strains, locus YNL175C, strain NOP13, active compounds read low
[10] = S. cerevisiae deletion strains, locus YNL197C, strain WHI3, active compounds read low
[11] = S. cerevisiae deletion strains, locus YNL224C, strain SQS1, active compounds read low
[12] = S. cerevisiae deletion strains, locus YNL322C, strain KRE1, active compounds read low
[13] = S. cerevisiae deletion strains, locus YOR083W, strain WHI5 (second series), active compounds read low
[14] = S. cerevisiae deletion strains, locus YPL241C, strain CIN2, active compounds read low
[15] = S. cerevisiae deletion strains, locus YGR078C, strain PAC10, active compounds read low
[16] = S. cerevisiae deletion strains, locus YBR229C, strain ROT2, active compounds read low
[17] = S. cerevisiae deletion strains, locus YDL101C, strain DUN1, active compounds read low
[18] = S. cerevisiae deletion strains, locus YDL134C, strain PPH21, active compounds read low
[19] = S. cerevisiae deletion strains, locus YDR150W, strain NUM1, active compounds read low
[20] = S. cerevisiae deletion strains, locus YEL061C, strain CIN8, active compounds read low
[21] = S. cerevisiae deletion strains, locus YHR030C, strain SLT2, active compounds read low
[22] = S. cerevisiae deletion strains, locus YHR087W, strain rtc3, active compounds read low
[23] = S. cerevisiae deletion strains, locus YJL187C, strain SWE1, active compounds read low
[24] = S. cerevisiae deletion strains, locus YJR043C, strain POL32, active compounds read low
[25] = S. cerevisiae deletion strains, locus YJR075W, strain HOC1, active compounds read low
[26] = S. cerevisiae deletion strains, locus YLR039C, strain RIC1, active compounds read low
[27] = S. cerevisiae deletion strains, locus YLR058C, strain SHM2 (second series), active compounds read low
[28] = S. cerevisiae deletion strains, locus YLR085C, strain ARP6, active compounds read low
[29] = S. cerevisiae deletion strains, locus YLR262C, strain YPT6, active compounds read low
[30] = S. cerevisiae deletion strains, locus YML094W, strain GIM5, active compounds read low
[31] = S. cerevisiae deletion strains, locus YMR219W, strain ESC1, active compounds read low
[32] = S. cerevisiae deletion strains, locus YMR263W, strain SAP30, active compounds read low
[33] = S. cerevisiae deletion strains, locus YNL298W, strain CLA4 (second series), active compounds read low
[34] = S. cerevisiae deletion strains, locus YNR030W, strain Alg12, active compounds read low
[35] = S. cerevisiae deletion strains, locus YPL055C, strain LGE1, active compounds read low
[36] = S. cerevisiae deletion strains, locus YPR135W, strain CTF4, active compounds read low
[37] = S. cerevisiae strains, strain wild type, active compounds read low
[38] = S. cerevisiae deletion strains, locus YHR079C, strain IRE1, active compounds read low
[39] = S. cerevisiae deletion strains, locus YJL095W, strain BCK1, active compounds read low
[40] = S. cerevisiae deletion strains, locus YJR066W, strain TOR1, active compounds read low
[41] = S. cerevisiae deletion strains, locus YLR113W, strain HOG1, active compounds read low
[42] = S. cerevisiae deletion strains, locus YNL183C, strain NPR1, active compounds read low
[43] = S. cerevisiae deletion strains, locus YOR231W, strain MKK1, active compounds read low
[44] = S. cerevisiae deletion strains, locus YPL256C, strain CLN2, active compounds read low

Measured: normalized growth

NC(Cc1cccc(-c2ccccc2CP(=O)(O)O)c1)C(=O)O (stereo unspecified)
inactive: [1] 0.998 | [2] 1 | [3] 1 | [4] 0.983 | [5] 1.02 | [6] 1.01 | [7] 0.989 | S. cerevisiae deletion strains, locus YNL128W, strain TEP1, active compounds read low 0.994 | [8] 1.04 | [9] 0.998 | [10] 0.995 | [11] 1 | [12] 1 | [13] 0.989 | [14] 1

C[C@H](Cc1ccccc1)Nc1ncnc2c1ncn2[C@@H]1O[C@H](CO)[C@H](O)C1O (stereo partly specified)
inactive: [1] 0.995 | [2] 0.979 | [3] 1.01 | [4] 0.989 | [5] 0.997 | [15] 1 | [6] 1 | [7] 1 | [8] 1.22 | [9] 0.989 | [10] 0.99 | [11] 1 | [12] 0.996 | [13] 0.988

C/C(=N/O)c1sc2nc(C(F)(F)F)nn2c1C
inactive: [1] 0.954 | [16] 0.957 | [17] 1.01 | [18] 0.966 | [19] 0.975 | [20] 0.981 | [15] 0.956 | [6] 0.982 | [21] 0.89 | [22] 0.961 | [23] 0.974 | [24] 0.977 | [25] 0.997 | [26] 0.795 | [27] 0.953 | [28] 1.05 | [29] 0.86 | [30] 0.943 | [31] 0.963 | [32] 0.964 | [8] 1 | [33] 0.99 | [12] 0.962 | [34] 0.989 | [35] 0.96 | [14] 1.02 | [36] 0.851 | [37] 0.962

Cc1c(C(=O)Sc2ccc(F)cc2F)sc2nc(C(F)(F)F)nn12
active: S. cerevisiae deletion strains, locus YAR019C, strain CDC15, active compounds read low 0.0973 | S. cerevisiae deletion strains, locus YBL105C, strain PKC1, active compounds read low 0.0839 | S. cerevisiae deletion strains, locus YBR135W, strain CKS1, active compounds read low 0.105 | S. cerevisiae deletion strains, locus YBR136W, strain MEC1, active compounds read low 0.0954 | S. cerevisiae deletion strains, locus YBR160W, strain CDC28, active compounds read low 0.0992 | S. cerevisiae deletion strains, locus YDL017W, strain CDC7, active compounds read low 0.0838 | S. cerevisiae deletion strains, locus YDL028C, strain MPS1, active compounds read low 0.38 | [17] 0.0962 | S. cerevisiae deletion strains, locus YDL108W, strain KIN28, active compounds read low 0.105 | S. cerevisiae deletion strains, locus YDL132W, strain cdc53, active compounds read low 0.0969 | S. cerevisiae deletion strains, locus YDL214C, strain PRR2, active compounds read low 0.103 | S. cerevisiae deletion strains, locus YDR052C, strain DBF4, active compounds read low 0.102 | S. cerevisiae deletion strains, locus YDR054C, strain cdc34, active compounds read low 0.0939 | S. cerevisiae deletion strains, locus YDR226W, strain ADK1, active compounds read low 0.105 | S. cerevisiae deletion strains, locus YDR477W, strain SNF1, active compounds read low 0.107 | S. cerevisiae deletion strains, locus YER123W, strain YCK3, active compounds read low 0.111 | S. cerevisiae deletion strains, locus YER133W, strain GLC7, active compounds read low 0.106 | S. cerevisiae deletion strains, locus YFL009W, strain cdc4, active compounds read low 0.102 | S. cerevisiae deletion strains, locus YFL029C, strain CAK1, active compounds read low 0.101 | S. cerevisiae deletion strains, locus YFR003C, strain YPI1, active compounds read low 0.45 | S. cerevisiae deletion strains, locus YFR019W, strain FAB1, active compounds read low 0.107 | S. cerevisiae deletion strains, locus YFR028C, strain CDC14, active compounds read low 0.0976 | S. cerevisiae deletion strains, locus YGR040W, strain KSS1, active compounds read low 0.0958 | S. cerevisiae deletion strains, locus YGR052W, strain FMP48, active compounds read low 0.106 | S. cerevisiae deletion strains, locus YGR092W, strain DBF2, active compounds read low 0.116 | [21] 0.103 | [38] 0.101 | S. cerevisiae deletion strains, locus YHR082C, strain KSP1, active compounds read low 0.133 | S. cerevisiae deletion strains, locus YHR205W, strain SCH9, active compounds read low 0.000493 | S. cerevisiae deletion strains, locus YIL147C, strain SLN1, active compounds read low 0.488 | [39] 0.0913 | S. cerevisiae deletion strains, locus YJL128C, strain PBS2, active compounds read low 0.0913 | S. cerevisiae deletion strains, locus YJL157C, strain FAR1, active compounds read low 0.0866 | S. cerevisiae deletion strains, locus YJR016C, strain ILV3, active compounds read low 0.0901 | S. cerevisiae deletion strains, locus YJR066W, strain TOR1 (second series), active compounds read low 0.0917 | [40] 0.122 | S. cerevisiae deletion strains, locus YKL048C, strain ELM1, active compounds read low 0.131 | S. cerevisiae deletion strains, locus YKL067W, strain YNK1, active compounds read low 0.108 | S. cerevisiae deletion strains, locus YKL101W, strain HSL1, active compounds read low 0.0974 | S. cerevisiae deletion strains, locus YKL193C, strain SDS22, active compounds read low 0.101 | S. cerevisiae deletion strains, locus YKL203C, strain TOR2, active compounds read low 0.103 | [41] 0.145 | S. cerevisiae deletion strains, locus YLR133W, strain CKI1, active compounds read low 0.0966 | S. cerevisiae deletion strains, locus YLR403W, strain SFP1, active compounds read low -0.00147 | S. cerevisiae deletion strains, locus YML070W, strain DAK1, active compounds read low 0.103 | S. cerevisiae deletion strains, locus YMR001C, strain CDC5, active compounds read low 0.0979 | S. cerevisiae deletion strains, locus YMR205C, strain PFK2 (second series), active compounds read low 0.101 | S. cerevisiae deletion strains, locus YMR277W, strain FCP1, active compounds read low 0.1 | S. cerevisiae deletion strains, locus YNL006W, strain LST8, active compounds read low 0.0889 | S. cerevisiae deletion strains, locus YNL020C, strain ARK1, active compounds read low 0.0935 | S. cerevisiae deletion strains, locus YNL161W, strain CBK1, active compounds read low 0.0956 | [42] 0.104 | S. cerevisiae deletion strains, locus YNL207W, strain RIO2, active compounds read low 0.214 | S. cerevisiae deletion strains, locus YNL222W, strain SSU72, active compounds read low 0.102 | S. cerevisiae deletion strains, locus YNL307C, strain MCK1 (second series), active compounds read low 0.105 | S. cerevisiae deletion strains, locus YOL078W, strain AVO1, active compounds read low 0.101 | S. cerevisiae deletion strains, locus YOL136C, strain PFK27, active compounds read low 0.0958 | S. cerevisiae deletion strains, locus YOR061W, strain CKA2, active compounds read low 0.12 | S. cerevisiae deletion strains, locus YOR119C, strain RIO1, active compounds read low 0.116 | [43] 0.103 | S. cerevisiae deletion strains, locus YOR329C, strain SCD5, active compounds read low 0.0884 | S. cerevisiae deletion strains, locus YPL031C, strain PHO85, active compounds read low 0.0971 | S. cerevisiae deletion strains, locus YPL153C, strain RAD53, active compounds read low 0.102 | S. cerevisiae deletion strains, locus YPL204W, strain HRR25, active compounds read low 0.111 | S. cerevisiae deletion strains, locus YPL209C, strain IPL1, active compounds read low 0.0875 | [44] 0.124 | S. cerevisiae deletion strains, locus YPR025C, strain CCL1, active compounds read low 0.0998 | S. cerevisiae deletion strains, locus YPR106W, strain ISR1, active compounds read low 0.109 | S. cerevisiae deletion strains, locus YPR111W, strain DBF20, active compounds read low 0.169 | S. cerevisiae deletion strains, strain NNK1, active compounds read low 0.105 | S. cerevisiae deletion strains, strain TSCII, active compounds read low 0.104

C=CC1(C)CC(=O)C2(O)C(C)(O1)C(OC(C)=O)C(O)C1C(C)(C)CCC(O)C12C (stereo unspecified)
inactive: [2] 0.968 | [3] 0.985 | [19] 1 | [4] 0.969 | [5] 0.986 | [15] 0.996 | [25] 0.992 | [8] 1.02 | [9] 1.02 | [10] 0.994 | [11] 0.99 | [12] 0.985 | [13] 1.01 | [35] 0.994 | [14] 0.998

CSc1nc2cc(Oc3cccc(Cl)c3Cl)c(Cl)cc2[nH]1
active: [21] 0.11 | [38] 0.119 | [39] 0.114 | [40] 0.0117 | [41] 0.156 | [42] 0.000876 | [43] 0.125 | [44] 0.138

CSc1nc2ccccc2[nH]1
inactive: [1] 0.987 | [16] 0.996 | S. cerevisiae deletion strains, locus YCL061C, strain MRC1, active compounds read low 0.992 | [17] 0.999 | [18] 0.948 | [19] 1.02 | [20] 0.936 | [15] 0.99 | [21] 1.03 | [22] 0.969 | [23] 0.973 | [24] 1 | [25] 0.956 | S. cerevisiae deletion strains, locus YKL190W, strain CNB1, active compounds read low 0.984 | [26] 1.01 | [27] 0.983 | [28] 0.895 | [29] 1.01 | [30] 0.96 | [31] 0.99 | [32] 1.02 | [7] 0.89 | [8] 1.02 | [33] 0.95 | [12] 0.977 | [34] 0.923 | [35] 1.03 | [14] 0.944 | [36] 0.973 | [37] 0.981

Source: PubChem BioAssay AID1159580 (chemical genetic matrix, 2015)
